In PubChem BioAssay (NCI):
Compounds without any hit were thinned out: in the full panel of roughly 83,000, 20% have a hit.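 Cells were grown in 96-well plates and exposed to the test compound at a single concentration for 48 hours; results are reported as percent growth, with values below 10 considered active.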 Values without a mark were called inactive. The source made the active and inactive calls.

Experiments:
Assay in all cases: NCI-60 one-dose screen, 48 h (100 = growth as untreated, 0 = no growth, -100 = all killed)
Conditions in all cases: 10 µM unless noted
[1] = tested on: SK-MEL-2 melanoma
[2] = tested on: EKVX NSCLC
[3] = tested on: SN12C renal
[4] = tested on: UO-31 renal
[5] = tested on: TK-10 renal
[6] = tested on: ACHN renal
[7] = tested on: CAKI-1 renal
[8] = tested on: CCRF-CEM leukemia
[9] = tested on: MOLT-4 leukemia

## O=C1NC(=O)C(=Cc2cn(Cc3ccccn3)c3ccccc23)C(=O)N1
[1]
  growth: 102%
[2]
  growth: 98%
[3]
  growth: 102%
[4]
  growth: 75.5%
[5]
  growth: 59.8%
[6]
  growth: 104%
[7]
  growth: 13.9%
[8]
  growth: 95.8%
[9]
  growth: 100%

## NC(=O)c1cccc(-c2cc(C(N)=O)ccc2Cl)c1
[1]
  growth: 34.5%
[2]
  growth: 35.7%
[3]
  growth: 50%
[4]
  growth: 45.7%
[5]
  growth: 51.2%
[6]
  growth: 36.3%
[7]
  growth: 31.8%
[8]
  growth: 7.74% (active)
[9]
  growth: 26.9%

## CCc1c(Nc2ccc(C)cc2)[nH]c(N)nc1=S
[1]
  growth: 103%
[2]
  growth: 84.9%
[3]
  growth: 98.4%
[4]
  growth: 91.5%
[5]
  growth: 111%
[6]
  growth: 98%
[7]
  growth: 89.8%
[8]
  growth: 107%
[9]
  growth: 110%

## COc1ccc(CNCCN2C(=O)c3ccc4c5c(ccc(c35)C2=O)C(=O)N(CCNCc2ccc(OC)cc2)C4=O)cc1
[1]
  growth: -74.2% (active)
[2]
  growth: -69.3% (active)
[3]
  growth: -87.9% (active)
[4]
  growth: -76.6% (active)
[5]
  growth: -61.7% (active)
[6]
  growth: -74.3% (active)
[7]
  growth: -53.8% (active)
[8]
  growth: -16.3% (active)
[9]
  growth: -36.1% (active)

## Nc1cc(N)c2cccnc2c1O
[1]
  growth: 98.2%
[2]
  growth: 83.2%
[3]
  growth: 55.5%
[4]
  growth: 56.5%
[5]
  growth: 86%
[6]
  growth: 54.3%
[7]
  growth: 35.3%
[8]
  growth: 2.91% (active)
[9]
  growth: 5.9% (active)

## O=C(NNc1nc(Cl)nc(N2CCN(C(c3ccccc3)c3ccccc3)CC2)n1)c1ccccc1
[1]
  growth: -27% (active)
[2]
  growth: 64%
[3]
  growth: -24.2% (active)
[4]
  growth: 68.9%
[5]
  growth: 126%
[6]
  growth: -39% (active)
[7]
  growth: -51.9% (active)
[8]
  growth: -25.1% (active)
[9]
  growth: -39.2% (active)

## N#C/C(=C\c1ccc(Br)cc1)n1nnc2cccc(F)c21
[1]
  growth: 22.3%
[2]
  growth: 61.8%
[3]
  growth: 4.62% (active)
[4]
  growth: 2.69% (active)
[5]
  growth: 15.6%
[6]
  growth: 20.2%
[7]
  growth: 18.2%
[8]
  growth: -2.73% (active)
[9]
  growth: 1.33% (active)

## NC(=S)N/N=C(/c1ccccc1)c1ccccc1N
[1]
  growth: 103%
[2]
  growth: 66.1%
[3]
  growth: 85%
[4]
  growth: 62.8%
[5]
  growth: 103%
[6]
  growth: 90.6%
[7]
  growth: 80.9%
[8]
  growth: 60.2%
[9]
  growth: 52.7%

## CCNC(=S)NNC(=O)c1cc2ccc1CCc1ccc(cc1)CC2
[1]
  growth: 102%
[2]
  growth: 94.4%
[3]
  growth: 95.3%
[4]
  growth: 83.7%
[5]
  growth: 103%
[6]
  growth: 107%
[7]
  growth: 94.9%
[8]
  growth: 107%
[9]
  growth: 102%

## CCCCCN1C=C/C(=C\C(=O)N(C)c2cccc3ccccc23)c2ccccc21
[1]
  growth: 109%
[2]
  growth: 89.1%
[3]
  growth: 100%
[4]
  growth: 82.5%
[5]
  growth: 105%
[6]
  growth: 104%
[7]
  growth: 89.8%
[8]
  growth: 89.5%
[9]
  growth: 99%

## COc1ccc2c(Nc3ccc(NS(C)(=O)=O)cc3)c3ccccc3nc2c1
[1]
  growth: -70.4% (active)
[2]
  growth: 6.78% (active)
[3]
  growth: 10.3%
[4]
  growth: -41.5% (active)
[5]
  growth: 9.37% (active)
[6]
  growth: -3.55% (active)
[7]
  growth: -22.6% (active)
[8]
  growth: 11%
[9]
  growth: 2.19% (active)

## CNC(=O)Nc1ccc(-c2nc(N3CCOCC3)nc3c2cnn3C2CCOCC2)cc1
[1]
  growth: -23.8% (active)
[2]
  growth: -24.3% (active)
[3]
  growth: 7.06% (active)
[4]
  growth: -23.5% (active)
[5]
  growth: -38% (active)
[6]
  growth: 4.27% (active)
[7]
  growth: -19.3% (active)
[8]
  growth: 23.8%
[9]
  growth: 11.9%

## CC(=O)OCC(=O)C1(O)C(C)CC2C3C=C(C)C4=Cc5c(cnn5-c5ccccc5)CC4(C)C3C(O)CC21C (configuration not stated)
[1]
  growth: 25.1%
[2]
  growth: 27%
[3]
  growth: 33.5%
[4]
  growth: -11.6% (active)
[5]
  growth: 38.7%
[6]
  growth: 22.8%
[7]
  growth: 21.3%
[8]
  growth: 10.6%
[9]
  growth: 9.2% (active)

## CCCN=C(N)c1ccc(NC(=O)c2ccc(C(=O)Nc3ccc(C(N)=NCCC)cc3)cc2)cc1
[1]
  growth: 97.2%
[2]
  growth: 96.1%
[3]
  growth: 93.1%
[4]
  growth: 79.8%
[5]
  growth: 99%
[6]
  growth: 91.8%
[7]
  growth: 95%
[8]
  growth: 108%
[9]
  growth: 78.2%

## C=C(C)[C@@H]1CC[C@]2(C=O)CC[C@]3(C)[C@H](CC[C@@H]4[C@@]5(C)CCCNC(C)(C)[C@@H]5CC[C@]43C)[C@@H]12
[1]
  growth: 89.5%
[2]
  growth: 96.6%
[3]
  growth: 74.1%
[4]
  growth: 69%
[5]
  growth: 88.2%
[6]
  growth: 88.1%
[7]
  growth: 89.4%
[8]
  growth: 59.7%
[9]
  growth: 49.1%

## COc1ccc(-c2nc(SCCC(C)C)nc(N/N=C(/C)c3ccc(C)cc3)c2C#N)cc1
[1]
  growth: 106%
[2]
  growth: 90.8%
[3]
  growth: 75%
[4]
  growth: 66%
[5]
  growth: 107%
[6]
  growth: 89.6%
[7]
  growth: 83.2%
[8]
  growth: 94.4%
[9]
  growth: 88.3%

## c1ccc(-c2nn(-c3ccccc3)[n+](-c3cccc4ccccc34)n2)cc1
[1]
  growth: -11.3% (active)
[2]
  growth: 11.8%
[3]
  growth: 32.7%
[4]
  growth: 69.1%
[5]
  growth: 40.4%
[6]
  growth: 72.2%
[7]
  growth: 90.3%
[8]
  growth: 18.7%
[9]
  growth: 18.9%

## O=c1[nH]c(=O)[nH]c(=S)[nH]1
[1]
  growth: 103%
[2]
  growth: 97.8%
[3]
  growth: 94.3%
[4]
  growth: 89.2%
[5]
  growth: 95.8%
[6]
  growth: 94.3%
[7]
  growth: 94.9%
[8]
  growth: 101%
[9]
  growth: 105%
